Screens from PubChem.
A549 viability = kills or reduces viability of A549 cells in Nrf2 counter-screen. A549 ARE-Fluc cells, CellTiter-Fluor viability, 18-24 h. Potency, µM (titrated, usually from 46 µM), for the others: at the highest dose activity change, negative = cytotoxicity, actives largely listed as inhibitors. 390,000 compounds, 0.16% hits; further: potency means the concentration at half of the fitted maximal effect; on the % scale 0 is the no-effect control and ±100 the full control effect
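Cytotoxicity counterscreen: CellTiter-Fluor fluorescence was measured in A549 ARE_Fluc cells after 18-24 h of compound exposure in a concentration series. The subsequent BugLite luminescent read reports ARE-luciferase activity.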
IL2 activator = IL-2 activation; activation, % (series mostly up to about 46 µM); IL-2 activation reporter assay, cell-based qHTS; stimulated with anti-CD3/CD4/CD28 beads; in transgenic mouse T cells; 360,000 compounds, 0.065% hits; in the data active means activation above about 50%; inconclusive means mostly about 30% to 49%; further: 0% is about no effect
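First, unstimulated transgenic mouse T cells were exposed to compound for 60 min. Next, anti-CD3/anti-CD4-coated beads with anti-CD28 were added. Finally, after 18 h at 37 degrees C, EGFP and DsRed were imaged.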
Nrf2 ARE act = Nrf2 pathway activation | AREc32 ARE-luciferase reporter (MCF7-derived line), luminescence, 24 h | Potency, µM (titrated, usually from 46.1 µM), for inactives: top-dose activation, hits mostly activators | 410,000 compounds, 0.31% hits | AID 624171; further: potency means the concentration at half of the fitted maximal effect; % of control where 0% means no effect; nearly all actives have a fitted effect of over 65% in size
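Luminescent ARE reporter assay in AREc32_Fluc cells: overnight plating at 37 deg C, 24 hr compound incubation, Steady-Glo added, 30 min RT before reading.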
Nrf2 inh = Nrf2 pathway inhibition | A549 ARE-Fluc reporter, luciferase luminescence, 18-24 h | Potency, µM (top dose mostly 46 µM), for inactives: at the top dose activity change, negative = inhibition, hits mostly inhibitors | 360,000 compounds, 2.1% hits; further: potency means the concentration at half of the fitted maximal effect; on the % scale 0 is the no-effect control and ±100 the full control effect; nearly all actives have a fitted effect of over 60% in size
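Nrf2 function is reported as luminescence of an ARE-controlled luciferase in A549 cells. Compounds were tested at several concentrations, and a CellTiter-Fluor read on the same wells flagged cytotoxicity.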
The depositor's hits bear a star; ? = inconclusive; . = no result given; [ ] = another dose, or the depositor's remark. Compounds with a hit are over-represented: about 2.3% of the library has one in this group of screens. Unless noted, the call rests on the fitted dose curve; in most records, active means well fitted curve in the direction sought with a large enough effect; inconclusive means small, poorly fitted or top-dose-only effect, or another doubt; inactive means no such curve, though single readings can be large; an effect the other way counts as inactive or inconclusive.

SMILES | A549 viability | IL2 activator | Nrf2 ARE act | Nrf2 inh
C(=N\NC1=Nc2cccc3cccc1c23)/c1ccccn1 | ? | -1 | ? | 22%
CCSc1cc(C)nc2c(-c3ccccc3)cnn12 | 10% | 0 | 16µM* | ?
COc1ccc(C(=O)n2nc(-c3ccco3)nc2NCc2cccs2)cc1OC | 5% | . | 8% | 4%
CN(C(=O)c1ccco1)c1nnc(-c2ccc(F)cc2)s1 | 0% | -1 | 7.1µM* | 3%
O=S(=O)(c1ccc(SCCOc2ccc(Cl)cc2)nc1)N1CCCC1 | -7% | 0 | 0% | 18µM*
CCN(CC)S(=O)(=O)c1ccc(C(O)=C(C#N)c2nc3ccccc3n2C)cc1 | -18% | 0 | -1% | 23µM*
Cn1c(=O)c2c(ncn2Cc2ccccc2)n(C)c1=O | -3% | 2 | 0% | -15%
COc1cc(OC)c2c(c1)C(=O)OC2c1cc(OC)c(OC)cc1C (stereo not given) | -2% | . | . | -12%
Cc1cc(C)n(C(C)CC(=O)Nc2cccc(C(F)(F)F)c2)n1 (stereo not given) | 0% | . | 1% | ?
CCCCC(=O)Nc1cccc(OCc2cc(=O)n3ccccc3n2)c1 | -1% | . | 0% | .
CCC(=NCCc1c(C)[nH]c2ccc(OC(F)(F)F)cc12)C1=C(O)CC(c2ccccc2)CC1=O (stereo not given) | ? | -1 | 2% | 21µM*
Cc1ccc(Cc2c(C)nc3nc(SCC(=O)NC4CCC(C)CC4)nn3c2C)cc1 (stereo not given) | 3% | . | 0% | .
CCOc1ccc(NC(=S)NC(=O)/C=C/c2ccc(OC)c(OC)c2)c([N+](=O)[O-])c1 | ? | 1 | -1% | 21µM*
O=c1c(/C=C(\O)c2ccccc2)nc2ccccc2n1-c1ccccc1 | 5% | 89* | 0% | .
Cc1nc(-n2nc(C)c(CCC(C)C)c2C)sc1C(=O)Nc1ccc(Br)cc1 | 3% | . | 1% | 27%
Cc1ccc(CNC(=O)CCc2nc3cccnc3n2Cc2ccccc2)cc1 | -7% | . | 5% | -16%
FC(F)(F)c1cccc(N2CCN(c3nc4ccccc4n4cnnc34)CC2)c1 | -14% | . | -1% | ?
O=C(NCCc1ccccc1)C1(c2cccs2)CCOCC1 | -16% | . | 0% | .
COc1ccc(CN(C(=O)c2cccs2)C(C(=O)NC2CCCCC2)c2ccc3ncccc3c2)cc1 (stereo not given) | -5% | 1 | 3% | -6%
CCCN1C(=O)/C(=C2/C=Cc3ccccc3N2CC)SC1=S | 15µM* | 0 | 8% | -28%
COc1ccc(NC(=O)/C(Cl)=C(/Cl)S(=O)Cc2ccccc2Cl)cn1 (stereo not given) | 15µM* | -1 | -3% | -135%
CC1CCN(c2oc(/C=C/c3ccc(F)cc3)nc2C#N)CC1 | 15% | . | 3% | -10%
Cc1ccc(S(=O)(=O)NCCCNS(=O)(=O)c2ccccc2[N+](=O)[O-])cc1 | 3% | 0 | 5% | 18µM*
Cc1cc2c(s1)c1cnn(Cc3cccc(Cl)c3F)c(=O)c1n2C | -2% | . | . | 7%
CCN(C(=O)CSc1ncnc2sc(C)c(C)c12)C1CCS(=O)(=O)C1 (stereo not given) | -1% | -5 | 0% | 13µM*
SMILES | A549 viability | IL2 activator | Nrf2 ARE act | Nrf2 inh
CC(=O)Nc1ccc(NC(=O)C2(c3cccs3)CCOCC2)cc1 | 11% | . | 0% | .
CC(Nc1ccccc1N1CCCCC1)C(=O)N1CCc2ccccc21 (stereo not given) | -9% | 2 | 0% | 9.2µM*
CCc1ccc(-n2nc(C)c3c(C)cc(=O)n(CC(=O)N4CCCc5ccccc54)c32)cc1 | -1% | . | -1% | ?
CCOc1ccccc1-n1c(CN2CCN(C(=O)c3ccco3)CC2)nc2ccccc2c1=O | -22% | -3 | -1% | 16µM*
O=C(Nc1ccccc1)c1ccc(F)c(S(=O)(=O)N2CCOCC2)c1 | -2% | -3 | 0% | 15%
O=C(NCc1cccs1)c1ccc(CSc2nc3cccnc3n2Cc2ccccc2)cc1 | -19% | . | 4% | ?
Cc1cccc(Cn2cc(/C=C/[N+](=O)[O-])c3ccccc32)c1 | . | -2 | -3% | 16µM*
CCOC(=O)c1ccc(NC(=O)CN(c2ccc(C)cc2)S(=O)(=O)c2ccc(OC)cc2)cc1 | 2% | . | 0% | 11%
Cc1ccc(CC(=O)Nc2ccncc2)cc1 | -4% | 1 | 0% | ?
O=C(Nc1ccc2c(c1)OCO2)N1CCN(Cc2ccco2)CC1 | 6% | -1 | 0% | 16µM*
COc1ccc(-c2cc(C)no2)cc1S(=O)(=O)Nc1cccc(C)c1 | -23% | 1 | 0% | 23µM*
Cc1ccc(S(=O)(=O)N2CCOCC2)cc1C(=O)Nc1nc(-c2ccccn2)cs1 | -12% | 0 | 1% | 9.2µM*
COC(=O)C(=C/C(C)=C/c1cccs1)C(=O)OC | -13% | -4 | 14µM* | -4%
COc1cc2ccccc2cc1C(=O)Nc1ccc2oc(-c3ccc(Cl)cc3)nc2c1 | -6% | . | 12% | 10%
CC(C)Cc1nn2c(=O)cc(COC(=O)c3ccc(NC(=O)C4CCCCC4)cc3)nc2s1 | 2% | . | 0% | .
O=C(O)CCSc1nnc(-c2ccc3c(c2)OCO3)o1 | 6% | -3 | -2% | 8.2µM*
CC(=O)N1N=C(c2ccc(NS(=O)(=O)c3ccccc3)cc2)CC1c1ccco1 (stereo not given) | -10% | 1 | 4% | -2%
CCn1cc2nc(SCc3ccccc3Cl)n(Cc3ccc(OC)cc3)c(=O)c2n1 | ? | . | -1% | ?
COc1c(O)ccc(/C=N\NC(=O)c2ccc3c(c2)OCO3)c1[N+](=O)[O-] | -1% | 2 | 0% | 12µM*
CCOc1ccc(NC(=O)CSc2ccc(-c3ccccn3)nn2)cc1 | 1% | 3 | 0% | -7%
Cc1cc2c(s1)c1cnn(Cc3cccc(C)c3F)c(=O)c1n2C | 2% | . | . | 5%
CC[n+]1c(/C=C/C=C/N(C(C)=O)c2ccccc2)sc2cc(OC)ccc21 | 15µM* | 55* | 10% | -11%
Cc1ccc(Cl)cc1Nc1nc(-c2sc(NC(=O)C(C)(C)C)nc2C)cs1 | 3% | 0 | 0% | 12µM*
CCN(CC)c1ccc2nc3ccc(N)cc3[n+](-c3ccccc3)c2c1 | 18µM* | 0 | -2% | 15µM*
Cc1cc(C)cc(OCC(O)CN2CCC(CN3C(=O)c4cccc5cccc(c45)C3=O)CC2)c1 (stereo not given) | ? | -3 | -1% | 18µM*
CCOCCn1c(N2CCN(c3ccccc3)CC2)nc2c1c(=O)n(C)c(=O)n2C | -11% | -2 | 0% | 0%
CC1=C(C(=O)OCc2ccc(C)cc2)C(c2cccc(F)c2F)CC(=O)N1 (stereo not given) | -1% | . | 0% | 23µM*
